In PubChem BioAssay:

Experiment: yeast transport mutant growth inhibition pilot in 384-well plates, post-Golgi transport modulator project (AID 636)
Conditions: absorbance 615 nm, about 18 h, active compounds read high; in the data active = inhibition above about 31%; inactive = the rest

inhibition, inactive:
CC1(C)NC(=O)N(CN2C(=O)NC(C)(C)C2=O)C1=O -3.33%
Cc1ccccc1NC(=O)C1CCC(C)(C(=O)O)C1(C)C (centres undefined) -0.78%
CC(C)[C@H](NC(=O)OC(C)(C)C)c1nnc(S(=O)(=O)Cc2c(F)cccc2Cl)o1 -2.76%
CSC1CCCCC1(O)CSc1nc2c(cc1C#N)CCCC2 (centres undefined) -0.66%
Cc1cccc(NC(=O)CCn2ccnc2C)c1 -1.95%
CCCSc1nnc(-c2ccccc2NC(=O)CC)c(=O)[nH]1 -5.87%
Cc1ccc(S(=O)(=O)N2CCCC2C(=O)OCc2ccco2)cc1 (centres undefined) -6.58%
Cc1ccc(C2C(C#N)=C(N)Oc3cc4c(cc32)OCO4)cc1 (centres undefined) -4.42%
CCNc1oc(COc2ccccc2F)nc1C#N -2.6%
CC(C)Cc1nnc(NC(=O)CCC(=O)N2CCOCC2)s1 -4.8%
Cc1cccc(OCC(=O)Nc2ccccc2N2CCN(C(=O)C(C)C)CC2)c1C -1.95%
CC1(C)NC(=O)N(CCOc2cccc(Cl)c2Cl)C1=O -5.2%
Cn1c(=O)[nH]c(=O)c2c1nc(NC1CCCCC1)n2CC(=O)NC1CCCCC1 -7.6%
COc1ccc(Nc2ncc3c(n2)CC(c2ccc(OC)cc2)CC3=O)cc1 (centres undefined) -4%
COc1ccc(OC)c(Nc2ncnc3c2cnn3-c2ccccc2)c1 -4.67%
O=C(c1ccc(-c2ccccc2)cc1)N1CCC(C(=O)N2CCCC2)CC1 -6.67%
Cc1cccc(NCc2ccccc2O)c1 -0.13%
CCCCC(CC)Cn1c2nc3ccccc3nc2c2c(=N)oc(C)nc21 (centres undefined) -2.63%
O=C(Sc1nnnn1C1CCCCC1)c1cccs1 -6.53%
Cc1cc(=O)[nH]c2c1cnn2Cc1ccccc1 -1.97%
O=C(CN1CCOCC1)Nc1cccc(C(=O)Nc2cccc(C(F)(F)F)c2)c1 -0.26%
CCOC(=O)CS(=O)(=O)c1nc(-c2ccccc2)cc(C(F)(F)F)n1 0.39%
CCn1c(Cc2ccccc2)nnc1SCC(=O)Nc1nc2ccccc2s1 -3.03%
CCOc1ccccc1N(CC(=O)N1CCOCC1)S(=O)(=O)c1ccccc1 2.8%
O=C(Nc1ccc(Cl)cc1)N1CCSCC1 -1.45%
CC(=O)c1cccc(NS(=O)(=O)c2ccc3c(c2)oc(=O)n3C)c1 -2.67%
O=C1c2ccccc2C(=O)N1CCCCN1CCN(CCCCN2C(=O)c3ccccc3C2=O)CC1 -7.33%
CCCC1CCC(C(=O)Nn2c(C)nc3ccccc3c2=O)CC1 (centres undefined) -3.16%
Cc1cnn(C(=S)NCc2ccco2)c1 2.24%
Cc1ccccc1CN1CCN(CC(=O)NCc2ccco2)C1=O -1.17%
CC1(C)C2CCC1(CS(=O)(=O)NCc1ccc(C(=O)O)cc1)C(=O)C2 (centres undefined) -0.39%
Cc1cccc2cc(C#N)c(SCCN3CCCCC3)nc12 1.35%
CC1(C)CC(=O)c2c(O)cc(O)cc2O1 -8.42%
Cc1nc(C)c(C(=O)C2=C(O)C(=O)N(CCN3CCOCC3)C2c2ccco2)s1 (centres undefined) -4.8%
Cc1cc(C(F)(F)F)nc(SCC(=O)NC2=NC(=O)C(C)S2)n1 (centres undefined) -2.27%
CN(c1cccc(NC(=O)COc2ccccc2)c1)S(C)(=O)=O 4.47%
Cc1noc(C)c1COc1cccc(C(=O)Oc2ccc3c(c2)OCO3)c1 -4.81%
COc1ccc(N(CC(=O)Nc2ccccc2SC)S(C)(=O)=O)cc1OC -2.63%
Cc1cc(C)n(S(=O)(=O)c2cc(C(=O)O)c(Cl)cc2Cl)n1 -3.47%
